According to PubChem BioAssay (NCATS):
“And” between values parts separate entries of the source, which are not always exact repeats. Equal values may be shown once. Records with an inconclusive call do not appear. A call without a number means that no potency is given here. The source made the active and inactive calls. Calls follow the shape of the dose curve; as a rule, active = well fitted cell-killing curve with a large enough effect; inconclusive = small, poorly fitted or top-dose-only effect; inactive = no such curve, though single readings can be large or run the other way. Peptide text beside a SMILES is read from it.

Assay: qHTS of pediatric cancer cell lines to identify multiple opportunities for drug repurposing: Primary screen for NB-EBc1 cells (AID 1347095)
Settings: NB-EBc1 neuroblastoma viability, CellTiter-Glo luminescence, 48 h; series mostly up to 46 µM
Source text: Drug repurposing or repositioning has been offered as a strategy for drug development in oncology programs. This approach has special potential for childhood cancers and other rare or orphan diseases, where the expected return on new drug development has been a disincentive to pharmaceuticals. […] In this project we exploit the poly-pharmacology of drugs to discover new indications via phenotypic screening of a panel of 19 well-characterized cell lines derived from solid tumors seen in children and adolescents. The goal is to identify approved drugs with previously unrecognized anticancer properties that has the potential to reveal new mechanisms and biological processes involved in carcinogenesis or drug resistance. We employed a titration-based paradigm (quantitative high-throughput screening or qHTS), where all compounds were tested at multiple concentrations for their effect on cell viability. Concentration-response curves (CRCs) were derived directly from the primary screen, and both potency and efficacy values were used to identify compounds with robust bioactivity profiles. We screened the NIH Chemical Genomics Center (NCGC) Pharmaceutical Collection (NPC) and Mechanism Interrogation Plate (MIPE) small molecule collections of approved and investigational compounds against these cell lines; and measured metabolically active cells after 48 hours of compound treatment as a proxy for cell viability. […] Assay Submitter: Nathalia J. Martinez, National Center for Advancing Translational Sciences, National Institutes of Health, Rockville, MD, USA; email: natalia.martinez@nih.gov Shen, M et al. Quantitative high-throughput phenotypic screening of pediatric cancer cell lines identifies multiple opportunities for drug repurposing. Oncotarget 2017 Dec 19;9(4):4758-4772. PMID 29435139.
The cells were obtained from University of North Carolina (UNC), Pediatric Preclinical Testing Program (PPT), and Coriell Institute (CI). qHTS cell viability assay: Cells were assayed in growth media at a density of 500-1,000 cells/well. Five microliters of cells were dispensed into 1,536-well, white, solid-bottom, TC-treated plates (Greiner Bio One) using a multidrop dispenser and incubated at 37 degrees C, 5% CO2, under a humidified atmosphere for 5 hours. Twenty-three nanoliters of compounds and controls (neutral control DMSO or positive control bortezomib at final concentration of 2.3 µM) were subsequently transferred by Kalypsys pintool. For primary screens, the MIPE collection was tested at 11-point dilutions (final concentrations range from 0.78 nM to 46 µM) and the NPC collection at 8-point dilutions (final concentrations range from 0.59 nM to 46 µM). Compounds tested in follow-up screens were assayed at 11-point dilutions. Cells were incubated for 48 hours, followed by addition of 3 µL of CellTiter-Glo (Promega). After a 15 min incubation at room temperature, samples were analyzed for luminescence intensity using a ViewLux High-throughput CCD imager equipped with clear filters.
Potency is read from the fitted curve at half-maximal effect.

SMILES	Potency
Cc1ccc(S(=O)(=O)NC(=O)NN2CC3CCCC3C2)cc1 (stereo not given)	inactive
Nc1ccc(S(N)(=O)=O)cc1	inactive
CN(C)C(=O)[C@H](O)[C@H](Cc1ccccc1)NC(=O)c1cc2cc(Cl)ccc2[nH]1	3.32 µM (active)
Nc1ccn([C@@H]2O[C@H](CO)[C@@H](O)C2O)c(=O)n1 (stereo not given in full)	inactive
CC1(C)NC(=O)N(c2ccc([N+](=O)[O-])c(C(F)(F)F)c2)C1=O	inactive
Oc1ccc(-c2nc(-c3ccc(F)cc3)c(-c3ccncc3)[nH]2)cc1	inactive
CCCCN(CCCC)CCC(O)c1cc2c(Cl)cc(Cl)cc2c2cc(C(F)(F)F)ccc12 (stereo not given)	inactive
CCOC(=O)C1=C[C@@H](OC(CC)CC)[C@H](NC(C)=O)[C@@H](N)C1	inactive
Nc1cc(C(Cl)=C(Cl)Cl)c(S(N)(=O)=O)cc1S(N)(=O)=O	inactive
CCCCC(CC)COC(=O)C(C#N)=C(c1ccccc1)c1ccccc1 (stereo not given)	inactive
C=CCc1cc(OC)c(O)c(C(=O)NCCO)c1	inactive
CC1=C(C)C(=O)C(C(CCCCCC(=O)O)c2ccccc2)=C(C)C1=O (stereo not given)	inactive
O=C(O)c1cn(-c2ccc(F)cc2)c2cc(N3CCNCC3)c(F)cc2c1=O	inactive
COc1cc(C(C)=O)ccc1OCCCN1CCC(c2noc3cc(F)ccc23)CC1	inactive
CCOC(=O)c1c(C)n(C)c2ccc(O)cc12	inactive
C[C@H](Cc1ccc(O)c(O)c1)[C@@H](C)Cc1ccc(O)c(O)c1	2.35 µM (active)
O=C1c2c(O)cc(O)cc2OC(c2ccc(O)c(O)c2)C1O (stereo not given)	inactive
COc1cc2c(N3CCN(C(=O)Nc4ccc(OC(C)C)cc4)CC3)ncnc2cc1OCCCN1CCCCC1	inactive
COC(=O)C1=C(C)NC(C)=C(C(=O)OCCCN2CCC(c3ccccc3)(c3ccccc3)CC2)C1c1cccc([N+](=O)[O-])c1 (stereo not given)	inactive
C[Se]CCC(N)C(=O)O (stereo not given)	inactive

SMILES	Potency
Cc1cccc(CN2CCN(C(c3ccccc3)c3ccc(Cl)cc3)CC2)c1 (stereo not given)	18.7 µM (active)
Cc1cc(=O)oc2cc(O)ccc12	inactive
COC(=O)[C@H](Cc1ccccc1)NC(=O)[C@@H](N)CC(=O)O (H-Asp-Phe-OMe)	inactive
Cc1cc2c(s1)Nc1ccccc1N=C2N1CCN(C)CC1	inactive
Cc1ccc(NC(=O)c2ccc(CN3CCN(C)CC3)cc2)cc1Nc1nccc(-c2cccnc2)n1	inactive
NC(=NCc1ccccc1)NC(=O)c1nc(Cl)c(N)nc1N	inactive
COC(=O)N[C@H](C(=O)N[C@@H](Cc1ccccc1)[C@@H](O)CN(Cc1ccc(-c2ccccn2)cc1)NC(=O)[C@@H](NC(=O)OC)C(C)(C)C)C(C)(C)C	inactive
O=C1CCc2ccc(OCCCCN3CCN(c4cccc(Cl)c4Cl)CC3)cc2N1	inactive
CCOC(=O)C(C)Oc1cccc2c(=O)n(CC(=O)Nc3ccc4c(c3)OCCO4)ccc12 (stereo not given)	inactive
CC(C)[C@H](N)C(=O)OCCOCn1cnc2c(=O)[nH]c(N)nc21	inactive
CC(C)c1nc(CN(C)C(=O)N[C@H](C(=O)N[C@@H](Cc2ccccc2)C[C@H](O)[C@H](Cc2ccccc2)NC(=O)OCc2cncs2)C(C)C)cs1	23.7 µM (active)
CN1CCC(=C2c3ccccc3CCc3sccc32)CC1	inactive
CCOC(=O)C1=C(O)C(=O)N(Cc2ccccc2)C1	inactive
CNC[C@@H](O)[C@@H](O)[C@H](O)[C@H](O)CO	inactive
Cn1c(NCCN(CCO)CCCc2ccc([N+](=O)[O-])cc2)cc(=O)n(C)c1=O	inactive
c1ccc2[nH]c(-c3cscn3)nc2c1	inactive
NNc1nncc2ccccc12	inactive
Oc1ccc(OCc2ccccc2)cc1	inactive
CC[C@]1(O)C[C@H]2CN(CCc3c([nH]c4ccccc34)[C@@](C(=O)OC)(c3cc4c(cc3OC)N(C=O)[C@H]3[C@@](O)(C(=O)OC)[C@H](OC(C)=O)[C@]5(CC)C=CCN6CC[C@]43[C@@H]65)C2)C1	9.3 nM (active) and 237 nM (active)
C[C@@H](c1ncncc1F)[C@](O)(Cn1cncn1)c1ccc(F)cc1F	inactive
